The text below walks through data of the supplement of paper PMC10037445.

In test [1] the test system is RAW-Dual. The experiment in a line: NF-kB SEAP reporter activity, fold change vs agonist alone; cytotoxicity flag (confluency mask): not cytotoxic; higher = enhanced NF-kB activity. A digest of the protocol: (§1)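 After 50 nL of library stock was delivered by pin tool to RAW-Dual macrophages (50,000 cells/well, DMEM, 384-well plates), a PRR agonist was added 1 h later and the plates were kept at 37 °C, 5% CO2. Twenty hours later, IRF was read from supernatant by QuantiLuc luminescence and NF-κB by QuantiBlue absorbance at 620 nm. Reporter activity is stated as fold change over agonist-alone wells. Wells with IncuCyte confluency under 70% of agonist controls in both mask sets were counted as cytotoxic.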

Test [2] has as its system RAW-Dual. Put plainly: NF-kB SEAP reporter activity, fold change vs agonist alone; higher = enhanced NF-kB activity. A digest of the protocol:
as §1

Test [3] relates to RAW-Dual. Put plainly: NF-kB SEAP reporter activity, fold change vs agonist alone; cytotoxicity flag (confluency mask): cytotoxic (confluency <70% of control); higher = enhanced NF-kB activity. In short, it runs like this:
as §1

The mark [4] stands for this setting: agonist: ODN 1826 (TLR9) 0.5 ug/mL.
The mark [5] stands for this setting: agonist: Pam2CSK4 (TLR2/6) 0.1 ug/mL.
[6] abbreviates: agonist: Pam3CSK4 (TLR2/1) 0.1 ug/mL.
The mark [7] stands for this setting: library stock concentration (final ~1000-fold dilution): 10 mM, cytotoxicity flag (confluency mask): not cytotoxic, agonist: Imiquimod (TLR7) […].
Setting [8] is: library stock concentration (final ~1000-fold dilution): 10 mM, cytotoxicity flag (confluency mask): not cytotoxic, agonist: MPLA (TLR4) […].

The full ranking holds about 2,900 compounds; the median of “NF-kB SEAP reporter activity, fold change vs agonist alone” is about 0.99, and the highest 2% start at about 2.6. Only a selection was taken, and the highest values are over-represented in it overall.

In the case of `CCOC(=O)C1=Cc2ccc(C(F)(F)C(F)(F)F)cc2N=C(N)C1` (library stock concentration (final ~1000-fold dilution): .1 mM), the “NF-kB SEAP reporter activity” value in the test with RAW-Dual [1] (agonist: LPS (TLR4) 0.1 ug/mL) amounted to 1.34; in the test with RAW-Dual [1] (setting [4]) it was 1.25; in the test with RAW-Dual [1] (setting [5]) it was 1.09; with RAW-Dual [1] (setting [6]), 1.17.

As for `CCOC(=O)C1=Cc2ccc(C(F)(F)C(F)(F)F)cc2N=C(N)C1`, the “NF-kB SEAP reporter activity” value with RAW-Dual [2] (library stock concentration (final ~1000-fold dilution): .1 mM, cytotoxicity flag (confluency mask): not cytotoxic, agonist: Imiquimod (TLR7) […]) came out at 0.718; in the test on RAW-Dual [2] (library stock concentration (final ~1000-fold dilution): .1 mM, cytotoxicity flag (confluency mask): not cytotoxic, agonist: MPLA (TLR4) […]), 1.18.

As for `CCCN(CCC)C(=O)C1=Cc2ccc(-c3ccc(C(=O)N4CCCC4)cc3)cc2N=C(N)C1` (library stock concentration (final ~1000-fold dilution): 1 mM), the “NF-kB SEAP reporter activity” value in the test with RAW-Dual [1] (agonist: LPS (TLR4) 0.1 ug/mL) amounted to 2.58; in the test on RAW-Dual [1] (setting [4]), 1.07; in the test with RAW-Dual [1] (setting [5]), 1.16; with RAW-Dual [1] (setting [6]), 1.26.

With `Cl.Nc1ccn(C2OC(CO)C(O)C2O)c(=O)n1` (stereo unspecified) (library stock concentration (final ~1000-fold dilution): 10 mM), the “NF-kB SEAP reporter activity” value with RAW-Dual [1] (agonist: LPS (TLR4) 0.1 ug/mL) was 0.959; with RAW-Dual [1] (setting [4]) it was 1.65; in the test with RAW-Dual [1] (setting [5]), 1.16; in the test on RAW-Dual [1] (setting [6]), 1.35.

On to `Cl.Nc1ccn(C2OC(CO)C(O)C2O)c(=O)n1` (stereo unspecified), for which the “NF-kB SEAP reporter activity” value came out at 1.72 in the test with RAW-Dual [2] (setting [7]) and 1.42 in the test on RAW-Dual [2] (setting [8]).

For the compound `C=C1CC[C@@H]2[C@](C)(CO)[C@H](O)CC[C@@]2(C)[C@@H]1/C=C/C1=CCOC1=O` (library stock concentration (final ~1000-fold dilution): 10 mM), the “NF-kB SEAP reporter activity” value in the test on RAW-Dual [1] (agonist: LPS (TLR4) 0.1 ug/mL) stood at 0.755; with RAW-Dual [1] (setting [4]), 0.721; in the test on RAW-Dual [1] (setting [5]) it was 0.5; in the test with RAW-Dual [1] (setting [6]) it was 0.597.

In the case of `C=C1CC[C@@H]2[C@](C)(CO)[C@H](O)CC[C@@]2(C)[C@@H]1/C=C/C1=CCOC1=O`, the “NF-kB SEAP reporter activity” value in the test on RAW-Dual [2] (setting [7]) came out at 0.706; in the test with RAW-Dual [2] (setting [8]), 0.901.

Regarding `Cl.Cl.O=c1cc(CN2CCOCC2)occ1OCCCCCSc1ccnc2cc(C(F)(F)F)ccc12` (library stock concentration (final ~1000-fold dilution): 10 mM), the “NF-kB SEAP reporter activity” value in the test with RAW-Dual [3] (agonist: LPS (TLR4) 0.1 ug/mL) amounted to 0.81; with RAW-Dual [3] (setting [4]), 0.603; in the test with RAW-Dual [3] (setting [5]), 0.59; in the test with RAW-Dual [3] (setting [6]) it was 0.529.

In the case of `Cl.Cl.O=c1cc(CN2CCOCC2)occ1OCCCCCSc1ccnc2cc(C(F)(F)F)ccc12`, the “NF-kB SEAP reporter activity” value with RAW-Dual [2] (library stock concentration (final ~1000-fold dilution): 10 mM, cytotoxicity flag (confluency mask): cytotoxic (confluency <70% of control), agonist: Imiquimod (TLR7) […]) was 0.953; in the test with RAW-Dual [2] (library stock concentration (final ~1000-fold dilution): 10 mM, cytotoxicity flag (confluency mask): cytotoxic (confluency <70% of control), agonist: MPLA (TLR4) […]), 0.895.

For the compound `Nc1ncnc2[nH]nc(Nc3ccc(F)cc3)c12` (library stock concentration (final ~1000-fold dilution): 10 mM), the “NF-kB SEAP reporter activity” value turned out to be 6.5 in the test on RAW-Dual [1] (agonist: LPS (TLR4) 0.1 ug/mL), 1.43 in the test on RAW-Dual [1] (setting [4]), 0.872 with RAW-Dual [1] (setting [5]) and 1.26 in the test with RAW-Dual [1] (setting [6]).

As for `Fc1ccc(CNc2ncnc3ccc(F)cc23)cc1`, the “NF-kB SEAP reporter activity” value with RAW-Dual [2] (setting [7]) came out at 0.988; with RAW-Dual [2] (setting [8]) it was 1.47.

For the compound `Nc1ncnc2[nH]nc(Nc3ccc(F)cc3)c12`, the “NF-kB SEAP reporter activity” value in the test on RAW-Dual [2] (setting [7]) is 1.13; in the test on RAW-Dual [2] (setting [8]) it was 2.6.
